Experimental data from the supplement of paper PMC3334620.
Over roughly 33,000 sequences, “E-score (-0.5 to 0.5)” has its median near -0.0014; the highest 2% begin near 0.25. The full list was thinned out, with the highest values kept by preference.

target: T1, Cad1 (UniProt P24813); test: PBM E-score (8-mer binding enrichment) (E-score (-0.5 to 0.5)); higher = stronger / more preferred TF binding; details: protein concentration: 100 nM; construct: GST-full length
T1 sequence: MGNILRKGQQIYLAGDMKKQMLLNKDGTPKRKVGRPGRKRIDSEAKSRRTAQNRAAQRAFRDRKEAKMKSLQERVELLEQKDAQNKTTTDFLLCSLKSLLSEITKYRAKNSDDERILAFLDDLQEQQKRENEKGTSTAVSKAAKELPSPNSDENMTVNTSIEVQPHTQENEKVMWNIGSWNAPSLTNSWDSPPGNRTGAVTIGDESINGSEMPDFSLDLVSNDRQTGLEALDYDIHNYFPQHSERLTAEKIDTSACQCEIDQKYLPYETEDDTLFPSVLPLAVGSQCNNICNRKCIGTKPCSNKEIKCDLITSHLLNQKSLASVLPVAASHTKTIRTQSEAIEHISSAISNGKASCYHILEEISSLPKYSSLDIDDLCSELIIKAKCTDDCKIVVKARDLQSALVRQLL
Method in brief: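 The E-score, a modified Wilcoxon-Mann-Whitney statistic, was computed by the Universal PBM Analysis Suite for every ungapped eight-base word pooled with its reverse complement. Scans behind it were normalised with masliner after bound GST-tagged yeast transcription factors were detected with fluorescent anti-GST. The proteins, at about 100-200 nM, had been applied to universal all-10-mer Agilent arrays made double-stranded by primer extension.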

In order of rising “PBM E-score” value:
1. CTCTAGTC  -0.388
2. CCCCAAGG  -0.307
3. AGTAGCCA  -0.282
4. CTGGCTAC  -0.259
5. ATTCCCGA  -0.241
6. CCCTAAAA  -0.228
7. GCGGGTCC  -0.207
8. CTCCACCA  -0.193
9. ACCCTCTA  -0.192
10. AGTAGATC  -0.191
11. GCTTTGCC  -0.183
12. CAGGTCTC  -0.164
13. AACCCCGC  -0.159
14. CAGGGCTC  -0.158
15. GCTCAGCC  -0.143
16. AAGTCCTG  -0.138
17. TGTCGCAA  -0.137
18. CCTAATTC  -0.115
19. CGCTAGAG  -0.115
20. AGTCCAGC  -0.112
21. AGGCAAAC  -0.106
22. ATGGACCC  -0.0809
23. AGGATTAT  -0.0734
24. AGCGCCAA  -0.0679
25. GCTAATGA  -0.0534
26. CGACCATA  -0.0443
27. ATTCCCCG  -0.0432
28. GAACAACA  -0.043
29. GTATTAAC  -0.0392
30. GGCCTCAA  -0.0369
31. TATATGGA  -0.0332
32. ATAATCCC  -0.033
33. AGACTTGA  -0.0266
34. CACCGTGG  -0.018
35. CCGTATTC  -0.0178
36. CGGAAACG  -0.0175
37. CAACAAGA  -0.0155
38. AAAGTCGA  -0.0137
39. TCCAAGAA  -0.0134
40. ATCCGGGG  -0.0124
41. GCTCGCTA  -0.0118
42. GATAGACA  -0.0074
43. CAACCGTG  0.00095
44. AATCTAGG  0.00096
45. ACTTCCAC  0.00186
46. GATCCTAC  0.00192
47. CTTTACCA  0.00321
48. ACTAACTA  0.00503
49. CCGGGTAG  0.00529
50. ATTTTCCC  0.00868
51. GAATCTGC  0.014
52. AGTATATC  0.0175
53. CTAATCTA  0.0215
54. ACTCGCGG  0.0242
55. CAATATAC  0.0244
56. ATTAGATC  0.03
57. CTTTGCAA  0.0374
58. AATAAGAT  0.039
59. ATTATATC  0.0433
60. CGATTGCC  0.0433
61. GCAATCCA  0.0441
62. CCCAAGAA  0.0477
63. AGATCGAC  0.0578
64. ACATTGGT  0.0584
65. GCACCTCA  0.0626
66. AAGAATTC  0.0649
67. AATAAGAG  0.0662
68. CACACTCG  0.0692
69. AATGGACT  0.0697
70. AATATGGA  0.0714
71. GGACAGAA  0.0717
72. GACATGTA  0.0721
73. AAAGTCAT  0.074
74. GCGTTAGC  0.0751
75. CGAAAACG  0.0757
76. AGTATATG  0.0763
77. ACGAATTA  0.0763
78. TGCTCCAA  0.0768
79. ATTTCCGA  0.0803
80. CACATATA  0.0867
81. GTTTGCAA  0.0869
82. ACTCGCGC  0.0881
83. AAGCCATC  0.0891
84. GATATACA  0.0899
85. GACATATA  0.0919
86. CTTATATC  0.0947
87. GAATATAA  0.0963
88. CAATATAG  0.101
89. ATGGTCTC  0.102
90. CGATCGAA  0.106
91. ACCCACTA  0.107
92. CACATGTA  0.109
93. ACTATATC  0.109
94. AGTTTGGC  0.109
95. CGTAGATA  0.113
96. GTTTGAAA  0.113
97. AAACAATT  0.114
98. CTTTGAAA  0.116
99. ATAATCCG  0.119
100. CCTCGCGA  0.121
101. ATTTCCGC  0.123
102. ACTAATGA  0.128
103. TAGGTCGA  0.131
104. CTAATCCA  0.131
105. AAATACCC  0.136
106. ACTCTCGA  0.141
107. AACTTATT  0.142
108. CCGATTGA  0.144
109. TGTAGTAA  0.145
110. ATCATAGA  0.146
111. GCTATATA  0.149
112. GATAAGCA  0.154
113. CCTAATTA  0.156
114. AGCTAGCT  0.162
115. CATATATA  0.164
116. TAACAATA  0.165
117. ATTATGTC  0.181
118. ATAATCTA  0.185
119. AAAATATT  0.192
120. ACTAATTG  0.197
121. CTAATTTA  0.199
122. TTAATCAA  0.199
123. TATATACA  0.209
124. ACTAATGG  0.209
125. GATATATC  0.211
126. ATTAGATA  0.211
127. ATTATATG  0.211
128. ACGATTGC  0.213
129. TAATAAAA  0.226
130. GTAATCAC  0.229
131. GTTATATA  0.232
132. CGTAAGCA  0.232
133. AATAAGCT  0.234
134. ATAATTTA  0.236
135. AATTTCCG  0.24
136. AGTAAGCA  0.241
137. CCGATTGC  0.25
138. ATTATGTG  0.25
139. AAACAATA  0.251
140. ACTATATA  0.251
141. ATTTGAAA  0.251
142. TACATATA  0.252
143. AATAAGAA  0.252
144. ATAATCCA  0.252
145. GTAATCAA  0.253
146. GGTAAGCA  0.257
147. ATTAGATG  0.263
148. ATTTCCGG  0.264
149. GATATGGA  0.266
150. GTAATTTA  0.267
151. GTAATCTA  0.268
152. CAACAACA  0.269
153. TACATGTA  0.27
154. ACTCGCGA  0.271
155. CGATCGAC  0.272
156. ACTAATGC  0.275
157. GTAATCCA  0.277
158. ATTTGCAA  0.277
159. AGTAGATA  0.282
160. CAATATAA  0.283
161. AGTATATA  0.285
162. ATTCCCGG  0.296
163. GCTCGCGA  0.3
164. ATTTTCCG  0.304
165. ATTATATA  0.306
166. ACTAATTC  0.306
167. GCTAATTA  0.306
168. ATTATGTA  0.311
169. ATATATAC  0.317
170. CTTATATA  0.331
171. TAATATAA  0.332
172. GATATATA  0.333
173. AATAAGCA  0.343
174. TATATATA  0.377
175. ACTAATTA  0.377
